Measurements taken from the supplement of paper PMC8975748.
Where a name gives a salt, the structure may show the parent alone. ± gives the standard deviation of the averaged measurements.

Experiments:
[1] = system: Saccharomyces cerevisiae BY4741 SeMeCo community; assay: z-score of prototroph abundance vs DMSO median; higher = larger share of this subpopulation than in DMSO controls; conditions: 10 µM; 24 h; SM minimal medium; subpopulation (auxotrophy): Prototroph
How it was run: (§1)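 Cells of a Saccharomyces cerevisiae BY4741 community, carrying four plasmids that each restored one auxotrophy and encoded a distinct fluorescent protein, were pre-grown overnight to OD600 1.0 and diluted to 0.3. A 70 µl volume was added to 384-well plates acoustically predosed with library drugs (10 µM final) and grown 24 h in minimal SM medium. After paraformaldehyde fixation, automated confocal microscopy was used, with single-auxotroph fluorescent strains for thresholds and autofluorescence correction. The abundance of each subpopulation was scored as a z-score against the vehicle-well median.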

[2] = system: Saccharomyces cerevisiae BY4741 SeMeCo community; assay: z-score of subpopulation abundance vs DMSO median, subpopulation auxotrophic for L; higher = larger share of this subpopulation than in DMSO controls; conditions: 10 µM; 24 h; SM minimal medium; subpopulation (auxotrophy): L
How it was run: as §1

[3] = system: Saccharomyces cerevisiae BY4741 SeMeCo community; assay: z-score of subpopulation abundance vs DMSO median, subpopulation auxotrophic for U; higher = larger share of this subpopulation than in DMSO controls; conditions: 10 µM; 24 h; SM minimal medium; subpopulation (auxotrophy): U
How it was run: as §1

[4] = system: Saccharomyces cerevisiae BY4741 SeMeCo community; assay: z-score of subpopulation abundance vs DMSO median, subpopulation auxotrophic for LU; higher = larger share of this subpopulation than in DMSO controls; conditions: 10 µM; 24 h; SM minimal medium; subpopulation (auxotrophy): LU
How it was run: as §1

[5] = system: Saccharomyces cerevisiae BY4741 SeMeCo community; assay: z-score of subpopulation abundance vs DMSO median, subpopulation auxotrophic for LM; higher = larger share of this subpopulation than in DMSO controls; conditions: 10 µM; 24 h; SM minimal medium; subpopulation (auxotrophy): LM
How it was run: as §1

[6] = system: Saccharomyces cerevisiae BY4741 SeMeCo community; assay: z-score of subpopulation abundance vs DMSO median, subpopulation auxotrophic for HM; higher = larger share of this subpopulation than in DMSO controls; conditions: 10 µM; 24 h; SM minimal medium; subpopulation (auxotrophy): HM
How it was run: as §1

[7] = system: Saccharomyces cerevisiae BY4741 SeMeCo community; assay: z-score of subpopulation abundance vs DMSO median, subpopulation auxotrophic for HU; higher = larger share of this subpopulation than in DMSO controls; conditions: 10 µM; 24 h; SM minimal medium; subpopulation (auxotrophy): HU
How it was run: as §1

[8] = system: Saccharomyces cerevisiae BY4741 SeMeCo community; assay: z-score of subpopulation abundance vs DMSO median, subpopulation auxotrophic for UM; higher = larger share of this subpopulation than in DMSO controls; conditions: 10 µM; 24 h; SM minimal medium; subpopulation (auxotrophy): UM
How it was run: as §1

[9] = system: Saccharomyces cerevisiae BY4741 SeMeCo community; assay: z-score of subpopulation abundance vs DMSO median, subpopulation auxotrophic for HL; higher = larger share of this subpopulation than in DMSO controls; conditions: 10 µM; 24 h; SM minimal medium; subpopulation (auxotrophy): HL
How it was run: as §1

[10] = system: Saccharomyces cerevisiae BY4741 SeMeCo community; assay: z-score of subpopulation abundance vs DMSO median, subpopulation auxotrophic for HLU; higher = larger share of this subpopulation than in DMSO controls; conditions: 10 µM; 24 h; SM minimal medium; subpopulation (auxotrophy): HLU
How it was run: as §1

[11] = system: Saccharomyces cerevisiae BY4741 SeMeCo community; assay: z-score of subpopulation abundance vs DMSO median, subpopulation auxotrophic for HUM; higher = larger share of this subpopulation than in DMSO controls; conditions: 10 µM; 24 h; SM minimal medium; subpopulation (auxotrophy): HUM
How it was run: as §1

[12] = system: Saccharomyces cerevisiae BY4741 SeMeCo community; assay: z-score of subpopulation abundance vs DMSO median, subpopulation auxotrophic for LUM; higher = larger share of this subpopulation than in DMSO controls; conditions: 10 µM; 24 h; SM minimal medium; subpopulation (auxotrophy): LUM
How it was run: as §1

[13] = system: Saccharomyces cerevisiae BY4741 SeMeCo community; assay: z-score of subpopulation abundance vs DMSO median, subpopulation auxotrophic for HLUM; higher = larger share of this subpopulation than in DMSO controls; conditions: 10 µM; 24 h; SM minimal medium; subpopulation (auxotrophy): HLUM
How it was run: as §1

[14] = system: Saccharomyces cerevisiae BY4741 SeMeCo community; assay: mean cell size (pixel area) (pixels); higher = larger cells; conditions: 10 µM; 24 h; SM minimal medium
How it was run: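 Harmony analysis of automated confocal images of paraformaldehyde-fixed yeast gave the mean cell pixel area per well. The yeast was a Saccharomyces cerevisiae BY4741 community carrying four plasmids, each with a fluorescent marker and each complementing one auxotrophy, incubated for 24 h in SM medium containing drug at a final 10 µM in 384-well plates. Results are averaged over 3 replicates. Same SeMeCo high-content imaging drug screen: Selleck FDA-approved drugs at 10 µM, 24 h in SM medium, 384-well plates, 3 replicates.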

[15] = system: Saccharomyces cerevisiae BY4741 SeMeCo community; assay: z-score of subpopulation abundance vs DMSO median, subpopulation auxotrophic for H; higher = larger share of this subpopulation than in DMSO controls; conditions: 10 µM; 24 h; SM minimal medium; subpopulation (auxotrophy): H
How it was run: as §1

[16] = system: Saccharomyces cerevisiae BY4741 SeMeCo community; assay: z-score of subpopulation abundance vs DMSO median, subpopulation auxotrophic for HLM; higher = larger share of this subpopulation than in DMSO controls; conditions: 10 µM; 24 h; SM minimal medium; subpopulation (auxotrophy): HLM
How it was run: as §1

Row | SMILES | z-score of prototroph abundance [1] | z-score of subpopulation abundance [2] | z-score of subpopulation abundance [3] | z-score of subpopulation abundance [4] | z-score of subpopulation abundance [5] | z-score of subpopulation abundance [6] | z-score of subpopulation abundance [7] | z-score of subpopulation abundance [8] | z-score of subpopulation abundance [9] | z-score of subpopulation abundance [10] | z-score of subpopulation abundance [11] | z-score of subpopulation abundance [12] | z-score of subpopulation abundance [13] | mean cell size [14] | z-score of subpopulation abundance [15] | z-score of subpopulation abundance [16]
1 | O=C1NC(=O)C(c2ccccc2)(c2ccccc2)N1 [Phenytoin] | -0.03 | -0.25 | 0.51 | 0.23 | 0.5 | -0.81 | -0.49 | 0.49 | -0.93 | -0.45 | 0.18 | 0.38 | -0.04 |  |  | 
2 | CC1(C)S[C@@H]2[C@H](NC(=O)[C@H](N)c3ccccc3)C(=O)N2[C@H]1C(=O)O [Ampicillin sodium] | 0.8 | 0.09 | 0.29 | 0.12 | -0.28 |  | 0.1 | -0.31 | -0.73 | -0.42 |  | -0.14 | -0.67 | 12.3 ± 0.15 | -0.9 | -0.99
3 | CC(C)[C@H]1CC[C@H](C(=O)N[C@H](Cc2ccccc2)C(=O)O)CC1 [Nateglinide] | -0.85 | 0.26 | -0.59 | 0 |  |  | 0.06 | 0.38 | -0.02 | -0.32 |  | 1.15 |  | 12.5 ± 0.12 | 0.66 | 0.89
4 | CCC(=O)Oc1ccc2c(c1)CCC1C2CCC2(C)C(OC(=O)CC)CCC12 (stereo not drawn) [Estradiol dipropionate(17-Beta-Estradiol-3,17-Dipropionate)] | 0.27 |  | 0.61 | -0.67 | -0.31 | -0.18 | 0.2 | 0.34 |  | -0.61 | -0.16 | -0.6 | -1.07 |  |  | -0.83
5 | CCC(=O)NS(=O)(=O)c1ccc(-c2c(-c3ccccc3)noc2C)cc1 [Parecoxib] | -0.12 |  |  | -0.15 | 0.77 | 0.95 | -0.34 | 0.49 | 0.12 | 0.16 | -0.44 | 0.13 |  | 12.6 ± 0.088 | 0.1 | 0.22
6 | CC(=O)N1CCN(c2ccc(OCC3COC(Cn4ccnc4)(c4ccc(Cl)cc4Cl)O3)cc2)CC1 (stereo not drawn) [Ketoconazole] | 0.99 | -0.63 | -0.47 | -0.4 | -0.27 | -1.06 |  | -0.23 | -0.6 | -0.27 | 0.03 | -0.27 | -0.62 | 11.9 ± 0.21 | 0.08 | 
7 | COC(=O)Nc1nc2cc(Sc3ccccc3)ccc2[nH]1 [Fenbendazole] |  |  |  | -0.67 | 0.66 | 0.22 | -0.37 |  | 0.48 | -0.08 | 0.36 | 0.53 | -0.28 | 12.3 ± 0.23 | 0.06 | -0.31
8 | Cc1ncc([N+](=O)[O-])n1CCO [Metronidazole] | 0.23 |  | -0.5 | -0.37 | 0.12 | -0.42 | -0.14 | -0.62 |  | 0.18 | 0.09 | -0.37 | 0.08 | 12.4 ± 0.12 | 0.44 | -0.7
9 | CO/N=C(\C(=O)N[C@@H]1C(=O)N2C(C(=O)O)=CCS[C@H]12)c1csc(N)n1 [Ceftizoxime sodium] | 0.46 | -1.5 | -0.03 | -0.54 | -0.65 | -0.06 | -0.68 | 0.12 | -0.66 | -0.33 |  |  |  | 12.3 ± 0.25 | -1.54 | 
10 | Cc1[nH]c(=O)c(C#N)cc1-c1ccncc1 [Milrinone] | 1 | -0.03 | 0.34 | -0.56 |  | -0.67 | -0.62 |  | -0.41 | -0.86 |  | -0.06 | -1.21 | 12.4 ± 0.18 | -0.52 | -0.75
11 | CCCN[C@H]1CCc2nc(N)sc2C1 [Pramipexole 2HCl Monohydrate] |  | -0.36 | -0.54 | -0.67 | -1.2 | -0.39 | -0.19 | -0.95 | -0.02 | -0.47 |  | -0.47 | -0.69 |  | -0.51 | -0.59
12 | NNc1nncc2ccccc12 [Hydralazine HCl] | 0.63 | -0.91 | 0.89 | -0.18 |  | -0.62 | 0.18 | 0.37 |  | -0.68 | -0.64 | -0.97 | -0.64 |  | -1.09 | 0.17
13 | OC(c1cc(C(F)(F)F)nc2c(C(F)(F)F)cccc12)C1CCCCN1 (stereo not drawn) [Mefloquine HCl] | -0.39 |  | 0.95 | 1.02 | 0.3 | 0.44 | -0.36 |  | 0.36 | 0.29 | 0.3 | 0.86 | 0.33 | 12.3 ± 0.37 | -0.01 | 0
14 | COc1cc(NS(=O)(=O)c2ccc(N)cc2)ncn1 [Sulfamonomethoxine] | 0 | 0 | 1.19 | 1.01 | -0.55 |  | 0.5 |  | -0.82 | 0.33 | 0.06 | 0.5 | 0.33 | 12.3 ± 0.041 | -0.96 | 
15 | Cc1onc(-c2c(Cl)cccc2Cl)c1C(=O)N[C@@H]1C(=O)N2[C@@H]1SC(C)(C)[C@@H]2C(=O)O [Dicloxacillin Sodium] |  | 1.32 | -0.31 | 0.85 | 0.35 | -0.31 | -0.23 | -0.45 | -0.68 | -0.51 |  | 0.88 |  | 12.4 ± 0.18 | 0.19 | -0.56
16 | CO[C@@H]1[C@H](OC(=O)/C=C/C=C/C=C/C=C/C(=O)O)CC[C@]2(CO2)[C@H]1[C@@]1(C)O[C@@H]1CC=C(C)C [Fumagillin] |  | 1.24 | 0.58 | 1.51 | 2.31 | 1.85 | 1.17 | 0.11 |  | 2.31 | 0.96 | 2.33 | 1.71 | 12.24 ± 0.059 | 1.11 | 
